Source: PubChem
SmPrx2 inh = blocks S. mansoni peroxiredoxin 2 enzymatic activity; 65,000 compounds, 0.07% hits; S. mansoni Prx2 activity coupled to TGR/GSH (TGR is thioredoxin glutathione reductase), NADPH fluorescence loss, qHTS; Potency, µM
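Activity is read as the drop in NADPH fluorescence (365/450 nm), recorded every 30 sec for 8 min after H2O2 addition. Prx2 is coupled to TGR-driven NADPH oxidation through glutathione, in phosphate buffer pH 7.4.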
AmpC det inh = blocks E. coli AmpC beta-lactamase in presence of detergent; Potency, µM (top dose mostly 28.7 µM); 71,000 compounds, 0.09% hits; purified AmpC, nitrocefin hydrolysis with detergent; P00811; active means well fitted curve in the direction sought with a large enough effect; inconclusive means small, poorly fitted or top-dose-only effect
Target sequence (P00811 whole entry, looked up): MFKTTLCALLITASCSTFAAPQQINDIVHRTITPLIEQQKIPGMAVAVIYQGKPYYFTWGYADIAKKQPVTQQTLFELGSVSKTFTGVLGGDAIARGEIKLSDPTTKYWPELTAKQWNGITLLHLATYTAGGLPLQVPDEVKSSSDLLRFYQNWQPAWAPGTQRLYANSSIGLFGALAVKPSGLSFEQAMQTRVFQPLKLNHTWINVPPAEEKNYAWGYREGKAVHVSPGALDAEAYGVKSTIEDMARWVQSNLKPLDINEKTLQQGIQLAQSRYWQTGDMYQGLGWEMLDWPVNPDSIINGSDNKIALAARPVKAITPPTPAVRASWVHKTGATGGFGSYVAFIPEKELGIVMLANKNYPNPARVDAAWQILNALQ
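E. coli AmpC (5.3 nM) in 20 mM phosphate pH 7.0 with 0.01% Triton X-100, preincubated 15 min RT with compound; nitrocefin (2 uL of 800 uM stock) hydrolysis followed by 480 nm absorbance every 20 s over 4 min.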
AmpC nodet inh = AmpC beta-lactamase inhibition, detergent-free assay; P00811; AmpC nitrocefin hydrolysis, absorbance 480 nm, no detergent; Potency, µM (doses to about 28.7 µM); 71,000 compounds, 1.8% hits
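Enzyme, pH 7.0 phosphate. Compound titrations were pre-incubated with AmpC for 15 min at room temperature before nitrocefin (stock 800 uM) addition; product formation was recorded at 480 nm every 20 s for 4 min.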
LT uptake inh = inhibitors of anthrax lethal toxin internalization; 70,000 compounds, 0.67% hits; AID 912; Cells, anthrax lethal toxin internalization, FRET ratio (460/530); Potency, µM (doses to about 40 µM), hits mostly inhibitors; further: nearly all actives have a fitted effect of over 50% in size
Hits are given with their value; – = inactive; ? = inconclusive; · = no result shown; [ ] = dose if it differs, or a comment. Sampled rows, rich in hits. Any-hit rate of the full collection: about 2.4%. Unless noted, the call rests on the fitted dose curve.

SMILES | SmPrx2 inh | AmpC det inh | AmpC nodet inh | LT uptake inh
O=c1[nH]c2cc3c(cc2cc1C(c1nnnn1C1CCCC1)N1CCCc2ccccc21)OCCO3 (centres undefined) | – | – | – | 7.9µM
c1ccc(C(NCCNC(c2ccccc2)c2ccccc2)c2ccccc2)cc1 | · | · | · | 10µM
COc1ccc(C)cc1C(=O)CCC(=O)Nc1ccccc1N1CCOCC1 | – | – | – | 16µM
COCCCNC(=O)c1ccc(CS(=O)(=O)c2ccc(OC)cc2)o1 | – | – | 4µM[single pt active] | –
N[C@H](Cn1ccc(=O)[nH]c1=O)C(=O)O | – | – | – | –
O=C(Cn1nc(Cc2cccnc2)c2ccccc2c1=O)Nc1ccc2c(c1)OCO2 | – | – | 3.98µM[single pt active] | –
CCCCC[C@H](O)c1cccc(OCc2ccc3ccccc3n2)c1 | – | – | – | ?
COc1ccc(Cn2c(C)nc3c(c2=O)c2nc4ccccc4nc2n3Cc2ccco2)cc1 | – | – | – | ?
Cc1noc(C)c1C(=O)Nc1nc(C23CC4CC(CC(C4)C2)C3)cs1 | – | – | – | 10µM
COc1ccccc1CNc1nc(-c2ccc3c(c2)OCO3)nc2ccccc12 | – | – | ? | 13µM
CC(C)(C)NC(=O)c1ccc(NC(=O)C2COc3ccccc3O2)cc1 (centres undefined) | – | – | – | –
COc1cc2[nH]c(=O)c(C(=O)NCCCN3CCCCC3)c(O)c2cc1OC | – | – | – | 12.6µM
Cn1c(C(=O)N2CCN(c3ncccn3)CC2)cc2c(=O)n(C)c3ccccc3c21 | – | – | – | –
COc1cc(/C=C\C(=O)CC(=O)/C=C\c2ccc(O)c(OC)c2)ccc1O | – | – | – | ?
CN(C)CCN(Cc1ccccc1)S(=O)(=O)c1cccc2cccnc12 | – | – | – | –
O=S(=O)(c1cccc2c(I)cccc12)N1CCCNCC1 | – | – | – | 3.2µM
CC(=O)n1nc(-c2ccco2)nc1SCc1ccccc1 | ? | – | ? | 7.9µM
CC1CCN(c2c(NCc3ccc(C(=O)NCC4COc5ccccc5O4)cc3)c(=O)c2=O)CC1 (centres undefined) | – | – | 3.98µM[single pt active] | –
COc1cccc(-c2nn(C)c3sc(C(=O)N4CCOCC4)cc23)c1 | – | – | – | –
c1ccc(N2CCN(c3ncnc4c3oc3ccccc34)CC2)cc1 | – | – | – | 16µM
CCOC(=O)CSc1nn(C)c(=S)s1 | – | – | 4µM[single pt active] | –
COc1ccc(N(C)C(=O)c2ccc3snnc3c2)cc1 | – | – | 3.98µM[single pt active] | –
CCCCN(C)C(=O)c1ccc(CS(=O)(=O)c2ccccc2C)o1 | – | – | 4µM[single pt active] | –
CCCOc1ccc(Cc2nn3c(=O)/c(=C/c4ccco4)sc3nc2=O)cc1 | – | – | 10µM[single pt active] | –
COc1cccc([C@H]2Oc3ccc(OC)cc3/C(=N\O[C@@H]3O[C@H](COC(C)=O)[C@H](OC(C)=O)[C@H](OC(C)=O)[C@H]3OC(C)=O)[C@@H]2O)c1 | · | · | · | –[8 µM]
SMILES | SmPrx2 inh | AmpC det inh | AmpC nodet inh | LT uptake inh
CCCCSCCCNC(=O)CS(=O)Cc1nc(-c2cccc(C)c2)oc1C (centres undefined) | – | – | – | –
CCOC(=O)N1CCN(C(=O)c2ccccc2-c2ccccc2)CC1 | – | – | – | ?
Cc1ccc(-n2ncc3c(=O)[nH]c(SCC(=O)N4CCOCC4)nc32)cc1 | – | – | – | –
CCOC(=O)c1c(CN(CC)CC)oc2cc(Br)c(O)cc12 | – | – | 4µM[single pt active] | ?
Cc1nn(-c2ccccc2)c2sc(C(=O)N(CC(=O)NC(C)(C)C)Cc3ccco3)cc12 | – | – | – | 13µM
Cc1ccc(-n2ncc3c(=O)[nH]c(SCC(=O)N4CCN(c5ccccc5)CC4)nc32)cc1 | – | – | 12.6µM[single pt active] | –
CC(C)N(Cc1nc(-c2ccccc2)no1)C(=O)Cc1ccccc1 | – | – | 3.98µM[single pt active] | –
COC(=O)c1ccc(C)c(NC(=O)C2COc3ccccc3O2)c1 (centres undefined) | – | – | – | ·
CN(CC(=O)O)Cc1c(O)c(Cl)cc(Cl)c1Cl | – | –[5.75 µM] | –[5.75 µM] | –[8 µM]
N=C(N)SCc1ccc(Cl)c2ccccc12 (tested in a mixture with another compound) | – | –[5.75 µM] | –[5.75 µM] | ?
Cc1ccc(-c2noc(-c3ccccc3Br)n2)cc1 | · | – | – | ?
CN1CCN(c2ncc3nc(-c4ccc(Cl)cc4)c(=O)n(Cc4cccs4)c3n2)CC1 | – | – | – | ?
O=C(O)CC1Sc2ccccc2NC1=O (centres undefined) | – | – | – | –
Clc1ccc(OCc2nn3c(C4CCCCC4)nnc3s2)c(Cl)c1 | – | – | – | –
CN(C)c1ccc(-c2cncnc2Nc2ccccc2)cc1 | – | – | – | –
COc1ccc(N2CCN(C(=O)c3cc4c(-c5ccc(Cl)cc5)nn(C)c4s3)CC2)cc1 | – | – | 4µM[single pt active] | ?
O=C(NCCN1CCN(c2ccccc2)CC1)C1CCCN(S(=O)(=O)c2cnc[nH]2)C1 (centres undefined) | – | – | 2.51µM[single pt active] | –
CCC(c1nnnn1Cc1ccco1)N(CCc1ccccc1)Cc1cc2cc(C)ccc2[nH]c1=O (centres undefined) | – | – | – | –
CCOC(=O)C1CCCN(c2c(NCC3CCCO3)c(=O)c2=O)C1 (centres undefined) | – | – | 3.2µM[single pt active] | –
CCOC(=O)CN1C2=NCCN2c2ccccc21 | – | – | – | –
CCCCCCCCCCCCC/C=C\[C@H](O)[C@H](N)CO | – | – | – | –
COc1ccc(-c2nc(CSCC(=O)N3CCN(c4cccc(C)c4)C(C)C3)c(C)o2)cc1OC (centres undefined) | – | – | – | 10µM
COc1ccc(S(=O)(=O)Cc2ccc(C(=O)NCc3cccnc3)o2)cc1 | – | – | 4µM[single pt active] | –
O=c1[nH]c2cc3c(cc2cc1C(c1nnnn1Cc1ccccc1)N1CCCc2ccccc21)OCO3 (centres undefined) | – | – | 3.2µM | –
Cc1nn(Cc2ccc(Cl)cc2)c(C)c1NC(=O)c1cc(-c2ccco2)on1 | – | – | – | –
SMILES | SmPrx2 inh | AmpC det inh | AmpC nodet inh | LT uptake inh
Nc1nnc(COc2ccc(Br)cc2Br)s1 | – | – | – | –
Cc1cccc(-c2nc(CS(=O)CC(=O)NC3CCCC3)c(C)o2)c1 (centres undefined) | – | – | 4µM[single pt active] | –
CCOc1ccc2[nH]c(C)cc(=O)c2c1 | – | – | 3.98µM[single pt active] | –
CCOc1ccc(CN2C(=O)CCC2(C)C(=O)NCc2cccnc2)cc1 (centres undefined) | – | – | – | –
Cc1ccc(CCNC(=O)C2CCCN(S(=O)(=O)c3cnc[nH]3)C2)cc1 (centres undefined) | – | – | – | –
Cc1cccc(CN2CCC(CNC(=O)C3CCCN(S(=O)(=O)c4cnc[nH]4)C3)CC2)c1 (centres undefined) | – | – | 3.16µM[single pt active] | –
CCN(CCCNC(=O)C1CCCN(S(=O)(=O)c2cnc[nH]2)C1)c1ccccc1 (centres undefined) | – | – | 3.98µM[single pt active] | –
CCOC(=O)C1CCCN(c2c(N3CCN(C4CCCCC4)CC3)c(=O)c2=O)C1 (centres undefined) | – | – | – | –
O=C1Nc2ccccc2SC(c2ccccc2)C1O (centres undefined) | – | – | 12.6µM[single pt active] | –
O=C1C[C@H]2OCC=C3CN4CC[C@@]5(C(=O)O)[C@H](N1)[C@H]2[C@H]3C[C@H]45 | – | –[5.75 µM] | –[5.75 µM] | –[8 µM]
O=c1c2c([nH]c3ccc(Br)cc13)CCCC2 | – | – | – | –
